Experimental data: publication PMC7819943, “Rice protein-binding microarrays: a tool to detect cis-acting elements near promoter regions in rice”
Over roughly 68,000 sequences, “fluorescence intensity (a.u.)” has its median near 9,100; the highest 2% begin near 16,000. The sample as a whole holds a higher share of the highest values than the screen did.

Target: OsWRKY34 (Oryza sativa, UniProt Q0JBA9 1-250)
Test: protein-binding microarray (RPBM); PBS, 2% BSA, 51.3 ng/ul salmon testes DNA, 50 uM zinc acetate, 200 nM TF, 25 C, 1 h; high values mean tight binding
Settings: protein: recombinant; tags: N-terminal polyhistidine and DsRed monomer fusion (pET32a); label: CyDye5-dUTP incorporated in the synthesized complementary strand; 3' TTTTT single-stranded linker to array surface; dsDNA, one strand shown
Outline: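 Using Ni–NTA, transcription factors fused N-terminally to polyhistidine and DsRed were purified after expression in E. coli BL21-CodonPlus. These were incubated at 200 nM with a blocked, double-stranded custom Agilent array for 1 h at 25 °C in a buffer containing 50 µM zinc acetate, and the array was washed. The binding signal is per-feature fluorescence intensity (arbitrary units) on an Axon 4000B scanner.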

OsWRKY34, sequence (Q0JBA9 entry or part of it): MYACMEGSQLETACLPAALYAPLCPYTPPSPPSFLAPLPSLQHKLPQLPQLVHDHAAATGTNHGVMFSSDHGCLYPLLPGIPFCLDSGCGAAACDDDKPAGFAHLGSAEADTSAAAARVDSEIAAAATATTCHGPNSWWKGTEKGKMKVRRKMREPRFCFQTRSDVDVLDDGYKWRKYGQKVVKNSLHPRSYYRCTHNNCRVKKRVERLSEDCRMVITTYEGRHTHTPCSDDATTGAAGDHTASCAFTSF

Row | Sequence | binding signal
1 | ATAGGAGGGGTCATATTAGTAGGGTTTTTTTTGGACGGAGCGGAGTCACCTAGTGCAG | 8260 fluorescence intensity (a.u.)
2 | AATGTATTTGTCTTATGTTAAATATATTACTACTCTTTTTCGGAGTCACCTAGTGCAG | 8080 fluorescence intensity (a.u.)
3 | GTTGACTTTTTGATTAACGTTTGACCATTCGTTTTATTCACGGAGTCACCTAGTGCAG | 9480 fluorescence intensity (a.u.)
4 | GGACCACCCTGCCGCGGACATCACCCATCTCGTCATCTCCCGGAGTCACCTAGTGCAG | 9570 fluorescence intensity (a.u.)
5 | CTCATCCGATTCCTGCGTTTTTCCTGCGCTCCAATCAAACCGGAGTCACCTAGTGCAG | 9990 fluorescence intensity (a.u.)
6 | ACACAGGCAGCAGTAGCACCTCGATCCATCTACCATTTTACGGAGTCACCTAGTGCAG | 10200 fluorescence intensity (a.u.)
7 | GGGATGTCTTGGCTTTTTTTTTTTCTTCACCGAGCAATCGCGGAGTCACCTAGTGCAG | 13400 fluorescence intensity (a.u.)
8 | CCAGTTTGTATCTCATGTATTGGGCCTCGAAATCTGGTATCGGAGTCACCTAGTGCAG | 12200 fluorescence intensity (a.u.)
9 | CATCGGATATTGTATTATGGTGTTGTATGGGTTGTTCGGGCGGAGTCACCTAGTGCAG | 14000 fluorescence intensity (a.u.)
10 | GTTTCCTTCGTTTCAGATTACTCATTATTTTAGCTTTTTTCGGAGTCACCTAGTGCAG | 13800 fluorescence intensity (a.u.)
11 | TGTTGTTTTTTATGTGTGAACCTCTTTGATCTCAATGCAACGGAGTCACCTAGTGCAG | 8510 fluorescence intensity (a.u.)
12 | TCTTTGTTTCCCGCGTTTTGTTGGGGATTCGATTTTCGGGCGGAGTCACCTAGTGCAG | 11100 fluorescence intensity (a.u.)
13 | AGGGGTGGATGCGCGTGGGCTGGTGGTGGTGGTGGGGATGCGGAGTCACCTAGTGCAG | 19100 fluorescence intensity (a.u.)
14 | GTATTATTGTCCCTTACATTGCTAACTCAATGTTGTATTACGGAGTCACCTAGTGCAG | 8130 fluorescence intensity (a.u.)
15 | TCAAACATTTAAAAAAAAAGTCAACGGCGTCAAATATTTTCGGAGTCACCTAGTGCAG | 8470 fluorescence intensity (a.u.)
16 | TCATCTGCTCCAAATTAAGCATTGCATCATCTACTCTGCCCGGAGTCACCTAGTGCAG | 8390 fluorescence intensity (a.u.)
17 | TTGACTTTTTAAAATATGTTTGACCGTTCGTCTTATTCAACGGAGTCACCTAGTGCAG | 8040 fluorescence intensity (a.u.)
18 | ACTCTTATTGTTCAAATGAAAATGCTAGGGGTATAACTGCCGGAGTCACCTAGTGCAG | 8340 fluorescence intensity (a.u.)
19 | GCAGCTGATCGATCTGGTTTCTGCTTTGCTGCAACTCACTCGGAGTCACCTAGTGCAG | 8870 fluorescence intensity (a.u.)
20 | CTGGTGGTCGGTTCAGTCGGGCGGGCGGGCGGGCTCACCGCGGAGTCACCTAGTGCAG | 22800 fluorescence intensity (a.u.)
21 | GGGTTGGGTGGGTGCTGTAATATGGGGAGATACTGACTACCGGAGTCACCTAGTGCAG | 19200 fluorescence intensity (a.u.)
22 | CTCTCGTGGTGTGGTGTGGACAAGAAAGGAAGGAAAGATGCGGAGTCACCTAGTGCAG | 8700 fluorescence intensity (a.u.)
23 | TACTAATTTCCTTCGCACATCCAGCAATCAGATATCCTGACGGAGTCACCTAGTGCAG | 9760 fluorescence intensity (a.u.)
24 | CAAATGGAGGCCCCTTTTAGATACGCTTCCTGTTACTTTCCGGAGTCACCTAGTGCAG | 8710 fluorescence intensity (a.u.)

Row | Sequence | binding signal
25 | TCTCTCGTTTTCCACACACACGTTTTTTAAACTGCTAAACCGGAGTCACCTAGTGCAG | 10200 fluorescence intensity (a.u.)
26 | TATCGTCCGGTGCTCCTCGTCCATGTCAACAGCTACCATACGGAGTCACCTAGTGCAG | 9850 fluorescence intensity (a.u.)
27 | GGGCTGACGGGTGGGGTCCATGTTGTTTTCCTCTTAGGCACGGAGTCACCTAGTGCAG | 23000 fluorescence intensity (a.u.)
28 | TTGACCAACGTTTAACCATTCGTTTCATTTAATTTTTTTTCGGAGTCACCTAGTGCAG | 10800 fluorescence intensity (a.u.)
29 | TGTGATTTGCACCGCATACTTTCCCCGACAATAGATCATCCGGAGTCACCTAGTGCAG | 8850 fluorescence intensity (a.u.)
30 | AGCTGGCGGCTGGCGGGTGGTGGTGGTGGCTGGCGGCGGGCGGAGTCACCTAGTGCAG | 13900 fluorescence intensity (a.u.)
31 | ACGACGACGACGACGACGCAACCCCGCGGCGCGCGCCGGCCGGAGTCACCTAGTGCAG | 8430 fluorescence intensity (a.u.)
32 | ATATTTGACCGTTTGTCTTTTTCAAAAACTTTTGTGAAATCGGAGTCACCTAGTGCAG | 9920 fluorescence intensity (a.u.)
33 | AGGCTTCCAATCTTGTGCTAATCTGCTGGTGAAGTATATGCGGAGTCACCTAGTGCAG | 8480 fluorescence intensity (a.u.)
34 | TTTTGTCTCTTTCTGCTGCTGGAGTAGTATTGTTCATTTACGGAGTCACCTAGTGCAG | 9050 fluorescence intensity (a.u.)
35 | CATCAGTTGGCGATTCCCGCTGTATCCTAGAATCTGCTGACGGAGTCACCTAGTGCAG | 65000 fluorescence intensity (a.u.)
36 | GGTGCTTGTTTAATCAAAGCTTGCTATTTGGTACTTTTTTCGGAGTCACCTAGTGCAG | 8940 fluorescence intensity (a.u.)
37 | CTTAACGGCCCATTTATCTTGTCTCTCTGGCCCACCTGCACGGAGTCACCTAGTGCAG | 12300 fluorescence intensity (a.u.)
38 | ACTTATATTTTTTTAACGTTTGATTGTTCGTCTTATTAAACGGAGTCACCTAGTGCAG | 9470 fluorescence intensity (a.u.)
39 | GGGTTGGTCCGCGTTCTTGCCTCCTGGTTGGCCGATGTTTCGGAGTCACCTAGTGCAG | 15700 fluorescence intensity (a.u.)
40 | TGTCCTTTGTTGTGGTGTGGTGGTGGGCATCTGGACCGTTCGGAGTCACCTAGTGCAG | 29700 fluorescence intensity (a.u.)
41 | GTCCAAGTTTGCCTTTCTCACTGGGGAGCGGGTGGGCTGTCGGAGTCACCTAGTGCAG | 21000 fluorescence intensity (a.u.)
42 | ACCATGTAACGAGTAATCTTTTGACCTGTGCCACGTCATCCGGAGTCACCTAGTGCAG | 9160 fluorescence intensity (a.u.)
43 | GAGGAGGGACTCGGGGCGGGAGGAAGACGGCGAGGAGGGGCGGAGTCACCTAGTGCAG | 16500 fluorescence intensity (a.u.)
44 | GCATTCGTTTCAGGCTGTTCCCAACCTCTCTCCCTTGTTTCGGAGTCACCTAGTGCAG | 12000 fluorescence intensity (a.u.)
45 | AGATGACGCCGTTGACTTTTTCTTACATATTTGACCATTCCGGAGTCACCTAGTGCAG | 25400 fluorescence intensity (a.u.)
46 | TCGGTCGGGTCGGGTCGGGTCGCGTCGCGTGGGCTGCATGCGGAGTCACCTAGTGCAG | 12200 fluorescence intensity (a.u.)
47 | ATCGTCCTCTGCACCTGCACACATCATCACTGGGACAACCCGGAGTCACCTAGTGCAG | 8140 fluorescence intensity (a.u.)
48 | CGAGGGAGAGGGGAGAGGGGAGTGCGGCGGGTGAGGCGGGCGGAGTCACCTAGTGCAG | 9650 fluorescence intensity (a.u.)
